Hit rate of the full screen: of about 5,500 compounds, about 2,000 (36%) were called active. Roughly 18% stayed inconclusive and do not appear here. Rule as the data show it: active = normalized growth mostly below about 0.91 (no sharp cut-off); inconclusive = no clear call, values can overlap the other calls; inactive = mostly above about 0.92. The list shows a part of the results.
Assay: chemical genetic growth profiling, strain panel (AID 1159580);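 also: tested at 20 µM; growth read once vehicle control cultures reached saturation at 30 °C; 1 = growth at the plate median or of vehicle wells; lower values mean less growth of the strain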
Details: growth OD

Measured: normalized growth

COc1ccc2c(c1)c(CC(=O)OCC(=O)O)c(C)n2C(=O)c1ccc(Cl)cc1
inactive: S. cerevisiae deletion strains, locus YJR075W, strain HOC1, hits give low values 1.03 | S. cerevisiae deletion strains, locus YKL009W, strain mrt4, hits give low values 0.951 | S. cerevisiae deletion strains, locus YKL068W, hits give low values 1.01 | S. cerevisiae deletion strains, locus YKL085W, strain MDH1 (second series), hits give low values 0.984 | S. cerevisiae deletion strains, locus YKL085W, strain MDH1, hits give low values 0.984 | S. cerevisiae deletion strains, locus YKL160W, strain elf1, hits give low values 0.99 | S. cerevisiae deletion strains, locus YKL190W, strain CNB1, hits give low values 1.01 | S. cerevisiae deletion strains, locus YKR001C, strain vps1, hits give low values 1.02 | S. cerevisiae deletion strains, locus YKR026C, strain gcn3, hits give low values 0.991 | S. cerevisiae deletion strains, locus YKR091W, strain srl3, hits give low values 1 | S. cerevisiae deletion strains, locus YLL001W, strain dnm1, hits give low values 0.958 | S. cerevisiae deletion strains, locus YLL026W, hits give low values 0.997 | S. cerevisiae deletion strains, locus YLL041C, strain sdh2, hits give low values 0.995 | S. cerevisiae deletion strains, locus YLR027C, strain aat2, hits give low values 0.971 | S. cerevisiae deletion strains, locus YLR039C, strain RIC1, hits give low values 1.03 | S. cerevisiae deletion strains, locus YLR058C, strain SHM2, hits give low values 1.02 | S. cerevisiae deletion strains, locus YLR102C, strain apc9, hits give low values 1.01 | S. cerevisiae deletion strains, locus YLR113W, strain HOG1, hits give low values 0.991 | S. cerevisiae deletion strains, locus YLR221C, strain rsa3, hits give low values 0.998 | S. cerevisiae deletion strains, locus YLR258W, strain gsy2, hits give low values 1 | S. cerevisiae deletion strains, locus YLR262C, strain YPT6 (second series), hits give low values 0.99 | S. cerevisiae deletion strains, locus YLR262C, strain YPT6, hits give low values 1.03 | S. cerevisiae deletion strains, locus YLR268W, strain sec22, hits give low values 1.06 | S. cerevisiae deletion strains, locus YLR320W, strain mms22, hits give low values 1.01 | S. cerevisiae deletion strains, locus YLR330W, strain CHS5, hits give low values 1.01 | S. cerevisiae deletion strains, locus YLR342W, strain FKS1 (second series), hits give low values 1.02 | S. cerevisiae deletion strains, locus YLR342W, strain FKS1, hits give low values 0.971 | S. cerevisiae deletion strains, locus YLR357W, strain rsc2, hits give low values 0.946 | S. cerevisiae deletion strains, locus YLR370C, strain arc18, hits give low values 0.983 | S. cerevisiae deletion strains, locus YLR371W, strain rom2, hits give low values 1.02 | S. cerevisiae deletion strains, locus YLR384C, strain iki3, hits give low values 0.982 | S. cerevisiae deletion strains, locus YLR418C, strain cdc73, hits give low values 1.03 | S. cerevisiae deletion strains, locus YML016C, strain PPZ1, hits give low values 1 | S. cerevisiae deletion strains, locus YML032C, strain rad52, hits give low values 1.02 | S. cerevisiae deletion strains, locus YML120C, strain ndi1, hits give low values 0.982 | S. cerevisiae deletion strains, locus YML124C, strain tub3, hits give low values 1.02 | S. cerevisiae deletion strains, locus YMR058W, strain fet3, hits give low values 0.995 | S. cerevisiae deletion strains, locus YMR078C, strain ctf18, hits give low values 1.01 | S. cerevisiae deletion strains, locus YMR125W, strain sto1, hits give low values 1 | S. cerevisiae deletion strains, locus YMR129W, hits give low values 1.01 | S. cerevisiae deletion strains, locus YMR205C, strain PFK2, hits give low values 0.976 | S. cerevisiae deletion strains, locus YMR223W, strain ubp8, hits give low values 1.02 | S. cerevisiae deletion strains, locus YMR231W, strain pep5, hits give low values 0.991 | S. cerevisiae deletion strains, locus YMR263W, strain SAP30, hits give low values 1.02 | S. cerevisiae deletion strains, locus YMR307W, strain GAS1, hits give low values 1.04 | S. cerevisiae deletion strains, locus YNL067W, strain RPL9B, hits give low values 1.03 | S. cerevisiae deletion strains, locus YNL071W, strain lat1, hits give low values 1.01 | S. cerevisiae deletion strains, locus YNL128W, strain TEP1, hits give low values 1.02 | S. cerevisiae deletion strains, locus YNL153C, strain GIM3, hits give low values 1.02 | S. cerevisiae deletion strains, locus YNL183C, strain NPR1, hits give low values 0.868 | S. cerevisiae deletion strains, locus YNL209W, strain ssb2, hits give low values 1.01 | S. cerevisiae deletion strains, locus YNL233W, strain BNI4, hits give low values 1.02 | S. cerevisiae deletion strains, locus YNL248C, strain rpa49, hits give low values 1.03 | S. cerevisiae deletion strains, locus YNL250W, strain rad50, hits give low values 1.02 | S. cerevisiae deletion strains, locus YNL271C, strain bni1, hits give low values 1.02 | S. cerevisiae deletion strains, locus YNL298W, strain CLA4, hits give low values 0.998 | S. cerevisiae deletion strains, locus YNL307C, strain MCK1, hits give low values 1.02 | S. cerevisiae deletion strains, locus YNL322C, strain KRE1 (second series), hits give low values 1.01 | S. cerevisiae deletion strains, locus YNL322C, strain KRE1, hits give low values 1.01 | S. cerevisiae deletion strains, locus YNR049C, strain mso1, hits give low values 0.995 | S. cerevisiae deletion strains, locus YNR052C, strain pop2, hits give low values 1 | S. cerevisiae deletion strains, locus YOL006C, strain TOP1, hits give low values 1.11 | S. cerevisiae deletion strains, locus YOL012C, strain htz1 0.843 | S. cerevisiae deletion strains, locus YOL147C, strain pex11, hits give low values 1.02 | S. cerevisiae deletion strains, locus YOR001W, strain rrp6, hits give low values 0.969 | S. cerevisiae deletion strains, locus YOR061W, strain CKA2, hits give low values 1.01 | S. cerevisiae deletion strains, locus YOR069W, strain VPS5, hits give low values 1.01 | S. cerevisiae deletion strains, locus YOR070C, strain gyp1, hits give low values 1.01 | S. cerevisiae deletion strains, locus YOR080W, strain dia2, hits give low values 0.976 | S. cerevisiae deletion strains, locus YOR083W, strain WHI5, hits give low values 0.951 | S. cerevisiae deletion strains, locus YOR106W, strain vam3, hits give low values 0.975 | S. cerevisiae deletion strains, locus YOR136W, strain idh2, hits give low values 1.02 | S. cerevisiae deletion strains, locus YOR144C, strain elg1, hits give low values 1.02 | S. cerevisiae deletion strains, locus YOR184W, strain ser1, hits give low values 1.02 | S. cerevisiae deletion strains, locus YOR231W, strain MKK1, hits give low values 0.97 | S. cerevisiae deletion strains, locus YOR265W, strain rbl2, hits give low values 1 | S. cerevisiae deletion strains, locus YOR270C, strain vph1, hits give low values 1 | S. cerevisiae deletion strains, locus YOR290C, strain snf2, hits give low values 1.02 | S. cerevisiae deletion strains, locus YOR316C, strain cot1, hits give low values 1.02 | S. cerevisiae deletion strains, locus YPL051W, strain arl3, hits give low values 0.998 | S. cerevisiae deletion strains, locus YPL055C, strain LGE1, hits give low values 1.02 | S. cerevisiae deletion strains, locus YPL078C, strain atp4, hits give low values 0.986 | S. cerevisiae deletion strains, locus YPL106C, strain sse1, hits give low values 1.02 | S. cerevisiae deletion strains, locus YPL240C, strain hsp82, hits give low values 0.982 | S. cerevisiae deletion strains, locus YPL241C, strain CIN2, hits give low values 1 | S. cerevisiae deletion strains, locus YPL256C, strain CLN2, hits give low values 0.963 | S. cerevisiae deletion strains, locus YPR119W, strain clb2, hits give low values 1.01 | S. cerevisiae deletion strains, locus YPR141C, strain kar3, hits give low values 1.02 | S. cerevisiae deletion strains, locus YPR163C, strain tif3, hits give low values 1.02 | S. cerevisiae deletion strains, locus YPR167C, strain met16, hits give low values 1.01 | S. cerevisiae deletion strains, strain wtn01, hits give low values 1.02 | S. cerevisiae strains, strain wild type, hits give low values 1.01

Source: PubChem BioAssay AID1159580 (chemical genetic matrix, 2015)
